The experiment relates to Inhibin beta A chain (activin A). Kind of experiment: INHBA (activin A) binders on microarrays, primary screen, biochemical, small-molecule microarray, 635 nm fluorescence scan (AID 1107).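 Also: mouse activin A protein probed at 4.33 µg/mL on printed slides; score merges bound-protein fluorescence near 667 nm with spot signal-to-noise.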 The note with it: small-molecule microarray binding, higher = more signal.
Consider `COc1ccc(COC(=O)NN=C2C[C@@H](O)[C@@H](O)[C@@H]3[C@@H]4C(=O)N(Cc5ccccc5)C(=O)[C@@H]4CC[C@H]23)cc1`, for which the composite z-score turned out to be 0.0152.

The molecule `CO[C@H]1COC(=O)[C@@H](C)COC(=O)[C@@H](OCc2ccccc2)C=C[C@@H]1C` gave a composite z-score of 0.18.

`COc1ccc(O[C@H]2C=C[C@@H](c3ccccc3)O[C@@H]2CON=C(C)CCN2CCc3nc(-c4ccccc4)c(-c4ccccc4)cc3C2)cc1` had a composite z-score of 0.829.

Take `CCN1C(=O)[C@H]2[C@H]3[C@H](O)[C@H](O)CC(=O)[C@H]3CC[C@H]2C1=O`: the composite z-score was -0.249.

In the case of `CCCNC(=O)OC[C@H]1O[C@H](CCON=C(C)C)C=C[C@@H]1Oc1ccc(OC)cc1`, the composite z-score worked out at 1.23.

As for `CCOC(=O)NN=C1C[C@@H](O)[C@@H](O)[C@@H]2[C@@H]3C(=O)N(c4ccc(F)cc4F)C(=O)[C@@H]3CC[C@@H]12`, the composite z-score is 0.18.

On to `C[n+]1ccc(-c2ccc(CO)cc2)cc1`, for which the composite z-score is 2.16.

Source of the values: PubChem BioAssay.
